# In paper PMC4336329 (PLoS ONE, 2015):
# The whole screen tested about 310,000 compounds, of which about 14,000 (4.5%) showed an effect of 50% or more. The effect is printed as a negative number. Many of the other results were omitted from the sample, so strong results are more common in it than they were.
# Biological target: human ether-à-go-go-related gene (hERG) potassium channel (human, UniProt Q12809)
# Assay: primary screen, population patch clamp on CHO cells stably expressing hERG; higher = less effect of the substance
# 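Also: peak tail current of the secondary pulse compared with the same well before compound.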
# human ether-à-go-go-related gene (hERG) potassium channel, sequence (Q12809 whole entry, looked up): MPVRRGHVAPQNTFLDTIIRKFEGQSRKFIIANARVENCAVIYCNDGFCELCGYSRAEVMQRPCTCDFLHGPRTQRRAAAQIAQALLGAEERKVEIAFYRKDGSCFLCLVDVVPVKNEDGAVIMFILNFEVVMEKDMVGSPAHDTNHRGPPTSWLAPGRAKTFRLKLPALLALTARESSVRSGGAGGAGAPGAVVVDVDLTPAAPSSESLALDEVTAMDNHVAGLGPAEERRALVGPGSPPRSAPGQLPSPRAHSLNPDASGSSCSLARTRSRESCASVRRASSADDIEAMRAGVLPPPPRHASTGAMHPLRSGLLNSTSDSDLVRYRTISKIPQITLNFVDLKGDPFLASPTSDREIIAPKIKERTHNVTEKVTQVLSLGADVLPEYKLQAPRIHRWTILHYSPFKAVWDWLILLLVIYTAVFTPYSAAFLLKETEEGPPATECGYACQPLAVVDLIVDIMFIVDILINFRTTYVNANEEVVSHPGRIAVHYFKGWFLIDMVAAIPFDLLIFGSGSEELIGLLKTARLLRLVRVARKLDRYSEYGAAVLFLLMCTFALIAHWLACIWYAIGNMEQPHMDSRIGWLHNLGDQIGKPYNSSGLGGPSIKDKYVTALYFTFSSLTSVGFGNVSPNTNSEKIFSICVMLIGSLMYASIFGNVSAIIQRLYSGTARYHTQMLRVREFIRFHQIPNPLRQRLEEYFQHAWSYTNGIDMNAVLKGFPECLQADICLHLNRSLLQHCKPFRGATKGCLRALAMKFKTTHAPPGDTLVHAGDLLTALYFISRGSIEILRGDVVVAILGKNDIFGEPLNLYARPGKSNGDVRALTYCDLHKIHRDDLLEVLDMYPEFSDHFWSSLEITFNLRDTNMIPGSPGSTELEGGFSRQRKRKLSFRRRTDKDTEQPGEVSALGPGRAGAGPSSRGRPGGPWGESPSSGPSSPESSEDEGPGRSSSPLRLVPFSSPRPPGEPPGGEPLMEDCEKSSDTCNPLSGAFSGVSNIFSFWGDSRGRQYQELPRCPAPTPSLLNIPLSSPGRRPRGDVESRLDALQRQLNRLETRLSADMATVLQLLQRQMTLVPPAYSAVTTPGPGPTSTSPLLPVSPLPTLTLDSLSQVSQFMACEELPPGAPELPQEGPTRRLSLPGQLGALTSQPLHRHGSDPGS
row,Structure (SMILES),"hERG current change (%, negative = inhibition) at 10uM [%]"
1,CCN(CC(=O)Nc1ccccc1SC)Cc1nc2ccccc2c(=O)[nH]1,-23.9
2,Cc1ccc(Nc2c3c(nc4ccccc24)CCC3)cc1.Cl,-78.8
3,COc1ccc(CCNc2cc(-c3ccccc3)nc3ncnn23)cc1,-2.18
4,Cc1cc(Cn2nnnc2-c2ccncc2)cc(C)c1O,6.54
5,O=C(NCC1CCCN1S(=O)(=O)c1cccs1)c1ccc([N+](=O)[O-])cc1 (stereo not shown),-55.2
6,COc1ccc(C)cc1NC(=O)CSc1nnc(COc2ccccc2)n1Cc1ccco1,-9.46
7,CCOc1cc(C(=O)Nc2ccc(S(=O)(=O)Nc3cc(C)on3)cc2)cc(OCC)c1OCC,-0.904
8,COc1ccc2sc(N(CCCN(C)C)C(=O)c3ccc(C(=O)c4ccccc4)cc3)nc2c1.Cl,-77.3
9,Cc1cc(C(=O)OCC(=O)NCCc2ccccc2)c2ccccc2n1,-17.7
10,N/C(=N\OC(=O)N1c2ccccc2Sc2ccccc21)c1ccc(Br)cc1,5.79
11,NC(=O)c1nn(Cc2ccccc2)c(=O)c2ccccc12,4.12
12,CC1CCN(CC(=O)Nc2cccc(C(=O)Nc3cccc(C(F)(F)F)c3)c2)CC1,-37.3
13,O=S(=O)(NC1CCCC1)c1cc(F)ccc1F,-8.75
14,CCN(CC)CCOCCOC(=O)C(CC)(CC)c1ccccc1,-9.35
15,CCCCOc1ccc(NS(=O)(=O)c2ccc(-n3cnnn3)cc2)cc1,-3.42
16,O=C(CCCOc1ccc(Cl)cc1Cl)N/N=C/c1cccc([N+](=O)[O-])c1,9.56
17,Cc1cc(C)n(-c2nc(N(C)C)nc(N3CCOCC3)n2)n1,-6.78
18,Cl.O=C(Cc1ccccc1)OCCN1CCOCC1,20.4
19,CC(C)(C)c1ccc(S(=O)(=O)Nc2ccc(C(=O)N3CCCC3)cc2)cc1,-61.9
20,COC(=O)c1ccc(NC(=O)CN2CCN(CCO)CC2)cc1.Cl,-5.29
21,O=C1N=C(N2C=CC(=C3C=CNC=C3)C=C2)/C(=C/N=NC(=O)c2ccccc2)S1,30.3
22,CC(C)(C)[C@@H]1CCC(=O)N(CC[C@H](Sc2ccccc2)c2ccccc2)CC1,17.1

row,Structure (SMILES),"hERG current change (%, negative = inhibition) at 10uM [%]"
1,Cc1nc(C(=O)NC2CC2)sc1C1(C)CC(c2ccccc2)=NO1 (stereo not shown),-8.63
2,COC(=O)Cc1cc(=O)oc2cc(O)ccc12,5.29
3,CCN1CCN(Cc2nc3ccc([N+](=O)[O-])cc3c(=O)n2-c2ccc(OC)cc2OC)CC1,-52
4,CN1C2CCC1CC(N(CCc1ccccc1)C(=O)c1ccc(Cl)cc1)C2.Cl (stereo not shown),-83.2
5,Cc1c(NC(=O)/C(C#N)=C/c2c(Oc3ccccc3)nc3ccccn3c2=O)c(=O)n(-c2ccccc2)n1C,5.93
6,COc1ccc(Br)cc1CN1CCN(C(=O)c2ccc(OC)c(OC)c2)CC1.O=C(O)C(=O)O,-38.1
7,Nc1nc(Cn2nnc(-c3ccccc3Cl)n2)nc(N2CCOCC2)n1,-54.4
8,O[C@@H]1C2CCCC1[C@]1(O)CCCCC1C2 (stereo partly shown),8.35
9,O=C(c1ccc(F)cc1)N1CCN(C(=O)c2ccc([N+](=O)[O-])cc2)CC1,-63.2
10,O=C(c1ccccc1)N1CCC(O)(c2cccnc2)CC1,16.1
11,Cn1c(=O)n(Cc2ccccc2)c(=O)c2c1nc1n2CCCN1CCc1ccccc1,-26
12,COc1cc(CC(=O)OCC(=O)Nc2cc([N+](=O)[O-])ccc2F)cc(OC)c1OC,-38.9
13,Cc1cc(OC(C)C(=O)N(Cc2ccco2)C2CCS(=O)(=O)C2)cc(C)c1Cl (stereo not shown),-1.99
14,CCOc1ccc(CNC(=O)c2ccc(Sc3ccc(C)cc3)c(NC(C)=O)c2)cc1OC,-21.5
15,O=C(NC1CC1)C1CCN(C2CCN(C(=O)c3ccc(C(F)(F)F)cc3)CC2)CC1,-56.4
16,COc1ccc(NC(=O)C2CCCN2S(=O)(=O)c2ccc3c(c2)CCC(=O)N3)c(OC)c1 (stereo not shown),-16.8
17,Cn1c(SCC(=O)N2CCN(c3ccccc3)CC2)nnc1-c1ccccc1,-11.2
18,OCC1(Cc2ccccc2F)CCCN(CC2CCCCC2)C1 (stereo not shown),-37.7
19,COc1cc(C)c(CN2CCN(CC(=O)Nc3ccccc3C(=O)NC3CC3)CC2)cc1OC,-80.1
20,Cc1cc(Cl)ccc1OC(C)C(=O)Nc1ccc([N+](=O)[O-])cn1 (stereo not shown),-75.9
21,CCOC(=O)c1cnn2c(C)cc(-c3ccccc3)nc12,-10.4
